Results: PubChem BioAssay (NCATS)
Records with an inconclusive call do not appear. Entries that show only a call come without a potency. A number with no mark means an inactive call. Activity calls are given as the source filed them. The call rests on the fitted dose curve; in most records, active means well fitted inhibition curve with a large enough effect; inconclusive means small, poorly fitted or top-dose-only effect; inactive means no such curve, though single readings can be large or run the other way.

Key:
[1] = system: Zika virus NS2B-NS3 protease (unlinked complex); assay: Primary screen GU Rhodamine qHTS for Zika virus inhibitors: Unlinked NS2B-NS3 protease assay (AID 1347159); further: nearly all actives have a fitted effect of over 60% in size
In short: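 Enzyme 25 nM in Tris-HCl pH 8.0 + 0.01% Tween 20; compounds up to 114 microM, 15 min RT dark; + Rhod110 substrate 1.5 microM; read t0 and 15 min; delta fluorescence → % inhibition → 4-parameter Hill fit.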

[2] = system: Zika virus NS2B-NS3 protease (linked construct); assay: Primary screen NINDS Rhodamine qHTS for Zika virus inhibitors (AID 1347160); further: nearly all actives have a fitted effect of over 55% in size
In short: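 Enzyme (25 nM, linked NS2B-NS3) was preincubated 15 min with compound in 10 mM Tris-HCl pH 8.0, 0.01% Tween 20. Rhodamine110 substrate (1.5 microM) was then added and fluorescence read at start and after 15 min.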

Row | SMILES | Potency [1] | Potency [2] | activity change, negative = inhibition [1] | outcome [2]
1 | CO[C@H]1O[C@@H]2O[C@]3(C)CC[C@H]4[C@H](C)CC[C@@H]([C@H]1C)[C@@]24OO3 | inactive | inactive | – | –
2 | CC1C(=O)OCC2=CCN3CCC(OC(=O)C(C)(O)C1(C)O)C23 (stereo not drawn) | inactive | inactive | – | –
3 | O=C(CN1C(=O)C2(CCCC2)NCC1c1cc(F)cc(F)c1)Nc1ccc2c(c1)CC1(C2)C(=O)Nc2ncccc21 (stereo not drawn) | inactive | inactive | – | –
4 | CC1(C)C2CC=C(COC3OC(COC4OCC(O)(CO)C4O)C(O)C(O)C3O)C1C2 (stereo not drawn) | inactive | inactive | – | –
5 | CO[C@H]1C[C@@H]2CC[C@@H](C)[C@@](O)(O2)C(=O)C(=O)N2CCCC[C@H]2C(=O)O[C@H]([C@H](C)C[C@H]2CC[C@@H](OP(C)(C)=O)[C@H](OC)C2)CC(=O)[C@H](C)/C=C(\C)[C@@H](O)[C@@H](OC)C(=O)[C@H](C)C[C@H](C)/C=C/C=C/C=C/1C | inactive | inactive | – | –
6 | CC1OC(OC2C(CO)OC(OCC3OC(OC(=O)C45CCC(C)(C)CC4C4=CCC6C7(C)CCC(OC8OC(CO)C(O)C(OC9OC(CO)C(O)C(O)C9O)C8O)C(C)(C)C7CCC6(C)C4(C)CC5)C(O)C(O)C3O)C(O)C2O)C(O)C(O)C1OC1OC(CO)C(O)C(O)C1O (stereo not drawn) | – | – | 10.6% [at 19.1 µM] | inactive [at 10.7 µM]
7 | CCCNc1ccc2ncc(-c3ccc4[nH]ncc4c3)n2n1 | inactive | inactive | – | –
8 | C=CC[C@]12C[C@@H](OC)C(=O)C(OC)=C1O[C@@H](c1cc(OC)c3c(c1)OCO3)[C@@H]2C | inactive | inactive | – | –
9 | COc1cc(-c2ncn(/C=C\C(=O)OC(C)C)n2)cc(C(F)(F)F)c1 | inactive | inactive | – | –
